“And” between values parts separate entries of the source, which are not always exact repeats. Equal values may be shown once. Unmarked numbers belong to inactive results. Results filed as inconclusive are left out. Entries that show only a call come without a potency. The source made the active and inactive calls. Unless noted, calls come from the whole dose curve; as a rule, active = well fitted curve in the direction sought with a large enough effect in the repeat runs; inconclusive = weak or mixed curves; inactive = no such curve, though single readings can be large; an effect the other way counts as inactive or inconclusive.
Assays:
[1] = target: Luciferin 4-monooxygenase (Photinus pyralis) (UniProt P08659); assay: qHTS assay to identify small molecule inhibitors of firefly luciferase (AID 1224835); note: nearly all actives have a fitted effect of over 25% in size
Outline: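 Quantitative HTS format; KM concentrations of both substrates. Purified P. pyralis FLuc activity quantified from luminescence images.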

[2] = qHTS assay to identify small molecule agonists of the constitutive androstane receptor (CAR) signaling pathway - cell viability counter screen (AID 1224836); note: nearly all actives have a fitted effect of over 45% in size; note: potency is the fitted concentration of half-maximal effect
Outline: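 Viability read-out: CellTiter-Fluor fluorescence after 23 h compound exposure at 37 C/5% CO2 in double-stable HepG2-CYP2B6-hCAR cells, with PK11195 present at 0.75 uM final; compounds tested in 15-point titration.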

[3] = qHTS assay to identify small molecule antagonists of the constitutive androstane receptor (CAR) signaling pathway - cell viability counter screen (AID 1224837); note: nearly all actives have a fitted effect of over 45% in size; note: potency is the fitted concentration of half-maximal effect
Outline: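 Read-out: CellTiter-Fluor fluorescence after 23 hr at 37 C/5% CO2. Cells: HepG2 double-stable for hCAR and CYP2B6-2.2kb. Compounds tested at 15 concentrations in the presence of CITCO, final concentration 50 nM.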

[4] = target: Nuclear receptor subfamily 1 group I member 3 (Homo sapiens) (UniProt Q14994); assay: qHTS assay to identify small molecule antagonists of the constitutive androstane receptor (CAR) signaling pathway (AID 1224838);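 note: HepG2 cells stably expressing hCAR with CYP2B6 luciferase reporter stimulated by CITCO; nearly all actives have a fitted effect of over 40% in size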; note: potency is the fitted concentration of half-maximal effect
Outline: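 Read-out: ONE-Glo luciferase luminescence after 30 min at room temperature. HepG2-CYP2B6-hCAR double-stable cells, compounds in 15-point titration plus 50 nM CITCO final, 24 h at 37 C/5% CO2.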

[5] = target: Nuclear receptor subfamily 1 group I member 3 (Homo sapiens) (UniProt Q14994); assay: qHTS assay to identify small molecule agonists of the constitutive androstane receptor (CAR) signaling pathway (AID 1224839); note: nearly all actives have a fitted effect of over 15% in size; note: potency is the fitted concentration of half-maximal effect;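 for activation: HepG2 cells stably carrying human CAR and a CYP2B6 luciferase reporter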
Outline: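 Luminescence read-out (ONE-Glo, 30 min, room temperature) from double-stable HepG2-CYP2B6-hCAR cells exposed 24 h to 15-point compound series in presence of 0.75 uM PK11195 final.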

[6] = qHTS assay to identify small molecule antagonists of the estrogen related receptor signaling pathway with the pleiotropic PPARgamma coactivator (PGC) from Tox21 10K library - cell viability counter screen (AID 1224840; active = well fitted cell-killing curve with a large enough effect in the repeat runs, not every such curve was filed as active; note: nearly all actives have a fitted effect of over 40% in size; note: potency is the fitted concentration of half-maximal effect)
Outline: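 Fluorescence read-out of CellTiter-Fluor viability reagent, added after cells had been exposed to compound in DMSO for 17.5 h at 37 C; 30 min development at 37 C/5% CO2. Cells: PGC/ERR line, 2,000/well.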

[7] = qHTS assay to identify small molecule agonists of the estrogen related receptor signaling pathway with the pleiotropic PPARgamma coactivator (PGC) from Tox21 10K library (AID 1224842); note: nearly all actives have a fitted effect of over 15% in size
Outline: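 PGC/ERR reporter cells (NTP line) were seeded 2,000 per well, rested 6 h at 37 C/5% CO2, then pin-dosed with compounds in DMSO for 18 h at 37 C; luciferase read by One-Glo luminescence after 30 min at room temperature.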

[8] = qHTS assay to identify small molecule agonists of the hypoxia (HIF-1) signaling pathway - cell viability counter screen (AID 1224844; calls by dose curve; note: nearly all actives have a fitted effect of over 50% in size; note: potency is the fitted concentration of half-maximal effect)
Outline: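 CellTiter-Glo luminescence read-out, 30 min RT, taken in the same wells as the beta-lactamase HRE reporter assay; HRE-bla ME-180 cells, 0.5% dialyzed FBS, 17 hr compound treatment at 37C, 5% CO2.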

[9] = qHTS assay to identify small molecule agonists of H2AX - cell viability counter screen (AID 1224847; calls by dose curve; note: nearly all actives have a fitted effect of over 30% in size; note: potency is the fitted concentration of half-maximal effect)
Outline: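 CHO-K1 wt, 1000 cells/well, o/n 37C; cpds 15 conc, 3 h 37C, 0.76% DMSO; CellTiter-Glo, 30 min RT, luminescence.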

[10] = qHTS assay to identify small molecule antagonists of the estrogen related receptor (ERR) signaling pathway from Tox21 library (AID 1224848); note: nearly all actives have a fitted effect of over 50% in size; note: potency is the fitted concentration of half-maximal effect
Outline: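 First, 2,000 ERR cells per well were plated and held 6 h at 37 C/5% CO2. Next, compounds in DMSO were pinned in and left 18 h at 37 C. Finally, ONE-Glo was added and luminescence read after 30 min at room temperature.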

[11] = qHTS assay to identify small molecule agonists of the estrogen related receptor (ERR) signaling pathway from Tox21 library (AID 1224849; calls by dose curve; note: nearly all actives have a fitted effect of over 15% in size); details: ERR reporter cell line, ONE-Glo luciferase, 18 h; at 92.4 µM (top of the series) unless noted
Outline: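 Luminescence readout (ONE-Glo, 30 min RT) after 18 h compound exposure at 37 C of NTP-supplied ERR reporter cells; cells were plated 6 h before compound addition by pin tool.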

[12] = qHTS RealTime-Glo MT Cell Viability Assay in HepG2 cells - 24 hour (AID 1224867); note: nearly all actives have a fitted effect of over 50% in size; note: potency is the fitted concentration of half-maximal effect
Outline: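 HepG2 cells were seeded at 600 cells/well together with NanoLuc luciferase and a cell-permeant prosubstrate, preincubated 5 h at 37 C/5% CO2, then pin-dosed with compounds in DMSO. Nonlytic luminescence from viable cells was read at each time point.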

[13] = qHTS RealTime-Glo MT Cell Viability Assay in HEK293 cells - 32 hour (AID 1224868); note: nearly all actives have a fitted effect of over 50% in size; note: potency is the fitted concentration of half-maximal effect
Outline: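 HEK293 cells were seeded at 600 cells/well together with NanoLuc luciferase and cell-permeant prosubstrate, preincubated 5 h at 37 C/5% CO2, then given compound in DMSO by pintool. Luminescence from viable-cell prosubstrate reduction was read repeatedly over 40 h.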

[14] = A CellTox Green Cytotoxicity Assay to monitor cytotoxicity in HEK293 cells - 0 hour (AID 1224869); note: nearly all actives have a fitted effect of over 50% in size
Outline: (§1)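 Read-out: fluorescence of a cell-impermeant cyanine dye staining DNA of dead cells, proportional to cytotoxicity. HEK293, 600 cells/well with reagent, compound (23 nL DMSO) added after 5 h; reads at 0, 8, 16, 24, 32, 40 h.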

[15] = qHTS RealTime-Glo MT Cell Viability Assay in HepG2 cells - 40 hour (AID 1224870); note: nearly all actives have a fitted effect of over 50% in size; note: potency is the fitted concentration of half-maximal effect
Outline: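 HepG2 cells mixed with RealTime-Glo MT reagents (NanoLuc plus cell-permeant prosubstrate) were seeded at 600 cells/well, incubated 5 h at 37 C/5% CO2, then pinned with compounds in DMSO; nonlytic luminescence tracked viability during 40 h treatment.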

[16] = A CellTox Green Cytotoxicity Assay to monitor cytotoxicity in HEK293 cells - 40 hour (AID 1224871); note: nearly all actives have a fitted effect of over 45% in size; note: potency is the fitted concentration of half-maximal effect
Outline: as §1

[17] = target: Thyrotropin receptor (Homo sapiens) (UniProt P16473); assay: qHTS assay to identify small molecule agonists of the thyroid stimulating hormone receptor (TSHR) signaling pathway (AID 1224843; calls by dose curve; note: nearly all actives have a fitted effect of over 45% in size; note: potency is the fitted concentration of half-maximal effect)
Outline: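 Compounds are titrated over 15 concentrations, in triplicate, onto TSHR-HEK293 cells seeded at 800/well. Plates sit 30 min at room temperature before cAMP-d2 and anti-cAMP cryptate are added; signal is read after a further hour.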

[18] = qHTS assay to identify small molecule agonists of H2AX (AID 1224845; active = well fitted activation curve with a large enough effect in the signal ratio in the repeat runs, not every such curve was filed as active; the % refers to the signal ratio)
Outline: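 Wild-type CHO-K1 cells plated overnight, then exposed 3 hr at 37C to compounds at 15 concentrations (0.76% DMSO). Lysed, then HTRF anti-pH2AX(S139)-cryptate/anti-H2AX-d2 detection after 24 hr at room temperature; emissions 665 and 620 nm.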

[19] = qHTS assay to identify small molecule agonists of the hypoxia (HIF-1) signaling pathway (AID 1224846; active = well fitted activation curve with a large enough effect in the signal ratio in the repeat runs, not every such curve was filed as active; the % refers to the signal ratio)
Outline: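 Beta-lactamase FRET read-out (CCF4-AM substrate) from ME-180 cells carrying an HRE-driven bla reporter, after 17 hrs compound exposure at 37C/5% CO2. Cells were seeded at 2,000 per well in 0.5% dialyzed FBS medium and preincubated 5 hrs.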

Nuclear receptor subfamily 1 group I member 3 (Homo sapiens), sequence (Q14994 whole entry, looked up): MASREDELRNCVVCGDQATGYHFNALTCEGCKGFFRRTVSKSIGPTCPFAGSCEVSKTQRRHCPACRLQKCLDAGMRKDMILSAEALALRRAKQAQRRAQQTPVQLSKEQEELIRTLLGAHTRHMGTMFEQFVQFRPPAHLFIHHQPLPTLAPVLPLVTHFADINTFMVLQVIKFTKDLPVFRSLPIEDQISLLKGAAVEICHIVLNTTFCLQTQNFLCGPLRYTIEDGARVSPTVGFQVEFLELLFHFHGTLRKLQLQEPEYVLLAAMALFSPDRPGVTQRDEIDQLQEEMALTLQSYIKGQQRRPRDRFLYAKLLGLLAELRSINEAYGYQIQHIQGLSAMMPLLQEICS
Luciferin 4-monooxygenase (Photinus pyralis), sequence (P08659 whole entry, looked up): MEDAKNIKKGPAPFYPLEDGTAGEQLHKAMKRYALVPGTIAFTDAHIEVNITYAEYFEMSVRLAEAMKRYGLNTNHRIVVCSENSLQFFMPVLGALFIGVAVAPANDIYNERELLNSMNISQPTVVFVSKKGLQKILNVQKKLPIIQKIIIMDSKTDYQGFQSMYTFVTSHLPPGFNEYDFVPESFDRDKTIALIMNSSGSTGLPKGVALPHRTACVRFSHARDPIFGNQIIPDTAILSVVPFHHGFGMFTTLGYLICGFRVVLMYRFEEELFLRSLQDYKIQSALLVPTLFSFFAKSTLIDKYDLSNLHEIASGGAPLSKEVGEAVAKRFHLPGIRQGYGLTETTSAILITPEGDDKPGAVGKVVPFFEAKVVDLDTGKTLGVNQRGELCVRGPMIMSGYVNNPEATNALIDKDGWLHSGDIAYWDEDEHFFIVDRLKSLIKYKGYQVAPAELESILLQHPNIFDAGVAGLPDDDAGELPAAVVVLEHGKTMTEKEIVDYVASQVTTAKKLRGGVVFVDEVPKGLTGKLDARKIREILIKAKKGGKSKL
Thyrotropin receptor (Homo sapiens), sequence (P16473 whole entry, looked up): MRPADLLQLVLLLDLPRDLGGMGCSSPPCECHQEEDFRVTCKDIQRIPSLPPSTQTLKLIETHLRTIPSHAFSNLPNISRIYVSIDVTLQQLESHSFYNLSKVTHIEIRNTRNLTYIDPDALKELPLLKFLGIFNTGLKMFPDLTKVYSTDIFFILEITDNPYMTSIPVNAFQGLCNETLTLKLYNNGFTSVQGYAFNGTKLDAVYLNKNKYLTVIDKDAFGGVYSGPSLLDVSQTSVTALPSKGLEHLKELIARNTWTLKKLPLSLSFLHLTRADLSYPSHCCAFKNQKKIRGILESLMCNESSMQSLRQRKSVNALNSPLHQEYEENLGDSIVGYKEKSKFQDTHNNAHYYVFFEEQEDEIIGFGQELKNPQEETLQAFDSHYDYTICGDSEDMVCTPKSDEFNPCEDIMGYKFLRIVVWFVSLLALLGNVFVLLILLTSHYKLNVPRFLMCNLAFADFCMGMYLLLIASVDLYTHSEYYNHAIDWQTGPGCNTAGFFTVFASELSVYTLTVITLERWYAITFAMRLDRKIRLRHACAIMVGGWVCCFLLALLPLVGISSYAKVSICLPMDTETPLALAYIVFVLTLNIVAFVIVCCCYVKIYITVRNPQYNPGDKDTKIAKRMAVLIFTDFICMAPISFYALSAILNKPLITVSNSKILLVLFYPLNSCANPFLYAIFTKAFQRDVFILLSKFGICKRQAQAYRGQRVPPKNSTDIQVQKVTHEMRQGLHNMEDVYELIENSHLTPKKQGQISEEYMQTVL

Row | SMILES | Potency [1] | Potency [2] | Potency [3] | Potency [4] | Potency [5] | Potency [6] | Potency [7] | Potency [8] | Potency [9] | Potency [10] | activity change, positive = activation [11] | Potency [12] | Potency [13] | Potency [14] | Potency [15] | Potency [16] | Potency [17] | Potency [18] | Potency [19]
1 | O=C1C2(Cl)C3(Cl)C4(Cl)C(Cl)(Cl)C5(Cl)C3(Cl)C1(Cl)C5(Cl)C24Cl (configuration not stated) | inactive | 60.1 µM (active) | 60.1 µM (active) | 23.9 µM (active) and 52.2 µM (active) | inactive | 47.8 µM (active) and 58.5 µM (active) | inactive | 21.5 µM (active) | 49.6 µM (active) and 96.5 µM (active) | 26.9 µM (active) and 58.5 µM (active) | -74.4% and -66.3% | 42.9 µM (active) and 46.9 µM (active) | 19.2 µM (active) and 41.8 µM (active) | inactive | 54 µM (active) and 46.9 µM (active) | 42.9 µM (active) and 52.6 µM (active) |  |  | 
2 | CCCCON=O | inactive | inactive | inactive | inactive | inactive | inactive | inactive |  | inactive | inactive | -4.4% | inactive |  | inactive | inactive | inactive | inactive | inactive | inactive
3 | CC1CCCC1 | inactive | inactive | inactive | inactive | inactive | inactive |  | inactive | inactive |  |  | inactive | inactive |  | inactive |  | inactive | inactive | inactive
4 | CCCCC(CC)COC(=O)c1ccccc1C(=O)OCC(CC)CCCC (configuration not stated) | inactive | inactive | inactive | inactive | 17.2 µM (active) | inactive |  | inactive | inactive |  |  | inactive |  |  | inactive | inactive | 3.86 µM (active) | inactive | inactive
5 | C=Cc1cccc(CCl)c1 | inactive | inactive | inactive | inactive | inactive | inactive |  | inactive | inactive |  |  | inactive | inactive | inactive | inactive | inactive | inactive | inactive | 
6 | CCOP(=S)(OCC)Oc1cc(C)nc(N(CC)CC)n1 | inactive | inactive | inactive | inactive | 19.3 µM (active) | inactive | inactive | inactive | inactive |  |  | inactive | inactive | inactive | inactive | inactive |  |  | inactive
7 | BrCCCBr | inactive | inactive | inactive | inactive | inactive | inactive |  | inactive | inactive |  |  | inactive | inactive | inactive | inactive | inactive | inactive | inactive | inactive
8 | O=C(NC(=O)c1ccccc1Cl)Nc1ccc(OC(F)(F)F)cc1 | inactive | inactive | inactive | inactive | inactive | inactive |  | inactive | inactive |  |  | inactive |  | inactive | inactive | inactive | inactive | inactive | inactive
9 | CCN1CCC2(CC1)COc1cc3c(cc12)N(C(=O)c1ccc(-c2ccc(-c4nnc(C)o4)cc2C)cc1)CC3 | inactive | 44.8 µM (active) | 50.2 µM (active) | 44.8 µM (active) | inactive | 17.8 µM (active) | inactive | 20.2 µM (active) | 104 µM (active) | 10 µM (active) |  |  | 11.3 µM (active) |  | 45.2 µM (active) | 40.3 µM (active) |  | inactive | 
10 | COc1cnc(OC)n2nc(NS(=O)(=O)c3c(OCC(F)F)cccc3C(F)(F)F)nc12 | inactive | inactive | inactive | inactive | inactive | inactive | inactive | inactive | inactive | inactive | 0.129% | inactive | inactive | inactive | inactive | inactive |  | inactive | inactive
11 | Nc1ccc(Cl)cc1C(=O)c1ccccc1F | inactive | inactive | inactive | inactive | 23.7 µM (active) | inactive |  | inactive | inactive | inactive | 7.6% [at 42.5 µM] | inactive | inactive | inactive | inactive |  | inactive | inactive | inactive
12 | CC[C@]1(O)CC[C@H]2[C@@H]3CCC4=CCCC[C@@H]4[C@H]3CC[C@@]21C | inactive | inactive | inactive | 33.5 µM (active) | inactive | inactive |  | inactive | inactive |  | -21.6% [at 42.5 µM] | inactive |  | inactive | inactive | inactive | 15 µM (active) | inactive | inactive
13 | C[C@]12CC[C@H]3[C@@H](CCC4=CC(=O)CC[C@@H]43)[C@@H]1CC[C@@H]2OC(=O)CCc1ccco1 | inactive | inactive | inactive | inactive | inactive | inactive |  | inactive |  |  |  | inactive | inactive | inactive | inactive |  | inactive | inactive | inactive
14 | CSC(C)(C)/C=N/O | inactive | inactive | inactive | inactive | inactive | inactive |  | inactive | inactive |  |  | inactive | inactive | inactive | inactive | inactive | inactive | inactive | inactive
